In the antibiotic and cytotoxicity screens of Wong et al. (2023) one finds cytotoxicity call data, which are given here for 38 compounds.

Among all 39,000 compounds or so, about 1,500 (3.8%) were called active. The sample holds actives, similar compounds and a random draw of the others, so the mix is not that of the screen.

The assay has as its system HSkMC (human skeletal muscle cells). Description: cytotoxicity call (relative viability < 0.9). To be noted: 10 µM.
Turning to `C[C@@H]1CN([C@@H](C)CO)C(=O)c2cc(NC(=O)Nc3ccc(C(F)(F)F)cc3)ccc2O[C@H]1CN(C)Cc1ccncc1`, the cytotoxicity call is “inactive”.
Next, `C[C@H]1CCCCO[C@H](CN(C)Cc2ccc(Cl)c(Cl)c2)[C@@H](C)CN([C@@H](C)CO)C(=O)c2cc(NC(=O)c3ccccc3)ccc2O1`: “active”.
As for `C[C@H]1CN([C@@H](C)CO)C(=O)c2cc(NC(=O)Nc3ccc(C(F)(F)F)cc3)ccc2O[C@H]1CN(C)Cc1ccc(Oc2ccccc2)cc1`, the entry is “active”.
For `O=C(Nc1cccc(C(F)(F)F)c1)c1ccc2ccccc2c1`, the cytotoxicity call is “inactive”.
On to `C[C@@H]1CCCCO[C@@H](CN(C)C(=O)C2CCCCC2)[C@@H](C)CN([C@@H](C)CO)C(=O)c2cc(NC(=O)C3CCCCC3)ccc2O1`, for which the cytotoxicity call was “inactive”.
Next, `C[C@@H]1CN([C@@H](C)CO)S(=O)(=O)c2ccc(C#CC3(O)CCCC3)cc2O[C@H]1CN(C)C(=O)Nc1ccccc1`: “inactive”.
As for `C[C@H]1CN([C@@H](C)CO)C(=O)c2cccc(NS(C)(=O)=O)c2O[C@H]1CN(C)S(=O)(=O)c1ccc(F)cc1`, the entry is “inactive”; as for `COc1cccc(S(=O)(=O)Nc2ccc3c(c2)[C@H]2C[C@@H](CC(=O)NCCc4ccccc4)O[C@@H](CO)[C@H]2O3)c1`, “inactive”.
As for `O=C(C[C@@H]1CC[C@H]2[C@@H](COC[C@@H](O)CN2C(=O)c2ccc3c(c2)OCO3)O1)NCCN1CCCCC1`, the entry is “inactive”.
On to `C[C@@H]1CN([C@@H](C)CO)C(=O)c2cccc(NC(=O)c3ccc(-c4nccs4)cc3)c2O[C@@H]1CN(C)C(=O)Nc1ccc(C(F)(F)F)cc1`, for which the cytotoxicity call was “inactive”.
As for `COc1ccc(S(=O)(=O)Nc2ccc3c(c2)C(=O)N([C@H](C)CO)C[C@H](C)[C@@H](CN(C)C(=O)Nc2ccccc2)OCCCC[C@@H](C)O3)cc1`, the entry is “inactive”.
In the case of `C[C@@H]1CCCCO[C@H](CN(C)C(=O)Nc2ccc(C(F)(F)F)cc2)[C@H](C)CN([C@H](C)CO)C(=O)c2cc(NS(=O)(=O)c3ccccc3)ccc2O1`, the cytotoxicity call was “inactive”.
On to `C[C@H]1CCCCO[C@H](CN(C)Cc2ccccc2)[C@@H](C)CN([C@@H](C)CO)C(=O)c2cc(NC(=O)Nc3ccc(C(F)(F)F)cc3)ccc2O1`, for which the cytotoxicity call was “active”.
As to `C[C@H](CO)N1C[C@H](C)[C@@H](CN(C)S(C)(=O)=O)Oc2ccc(NC(=O)Nc3ccc(C(F)(F)F)cc3)cc2CC1=O`, the cytotoxicity call is “inactive”.
Regarding `COc1ccccc1S(=O)(=O)N1C[C@H](O)COC[C@H]2O[C@@H](CC(=O)O)CC[C@@H]21`, the cytotoxicity call was “inactive”.
For the compound `O=C1OC2(c3ccc(O)cc3Oc3cc(O)ccc32)c2ccccc21`, the cytotoxicity call was “inactive”.
Take `COc1ccc(CN(C)C[C@@H]2Oc3ccc(NC(=O)Nc4ccc(C(F)(F)F)cc4)cc3CC(=O)N([C@H](C)CO)C[C@@H]2C)cc1`: the cytotoxicity call was “active”.
Regarding `Cc1noc(C)c1S(=O)(=O)N(C)C[C@@H]1Oc2ccc(NC(=O)C3CC3)cc2CC(=O)N([C@@H](C)CO)C[C@H]1C`, the cytotoxicity call is “inactive”.
With `C[C@@H]1CCCCO[C@@H](CN(C)Cc2ccc(C(=O)O)cc2)[C@@H](C)CN([C@@H](C)CO)C(=O)c2cc(NS(=O)(=O)c3cccs3)ccc2O1`, the cytotoxicity call is “inactive”.
`C[C@@H]1CN([C@H](C)CO)C(=O)Cc2cc(NS(=O)(=O)c3ccc(Cl)cc3)ccc2O[C@@H]1CN(C)Cc1ccc(Cl)c(Cl)c1`: the cytotoxicity call was “active”.
For the compound `COCC(=O)N1C[C@H](C)[C@@H](OC)CN(C)C(=O)c2cc(NC(=O)Nc3cccc(F)c3)ccc2OC[C@@H]1C`, the cytotoxicity call is “inactive”.
As for `O=C(C[C@@H]1CC[C@H]2[C@@H](COC[C@@H](O)CN2S(=O)(=O)c2ccc(Oc3ccccc3)cc2)O1)NC1CCC1`, the entry is “inactive”.
Next, `C[C@@H]1CN([C@@H](C)CO)C(=O)c2cc(NC(=O)Nc3ccc4c(c3)OCO4)ccc2O[C@H]1CN(C)Cc1ccc(Cl)c(Cl)c1`: “inactive”; `Clc1ccc(C(Cn2ccnc2)OCc2ccsc2Cl)c(Cl)c1` (stereo not drawn): “inactive”.
Next, `C[C@@H]1CCCCO[C@@H](CN(C)Cc2ccc3c(c2)OCO3)[C@H](C)CN([C@H](C)CO)C(=O)c2cc(NC(=O)Nc3cccc4ccccc34)ccc2O1`: “active”.
With `C[C@@H]1CN([C@H](C)CN(C)C)C(=O)c2cc(NC(=O)Cc3cn(C)c4ccccc34)ccc2O[C@H]1CN(C)S(=O)(=O)c1ccc(Cl)cc1`, the cytotoxicity call is “active”.
Next, `C[C@@H]1CN([C@H](C)CO)C(=O)Cc2cc(NC(=O)Nc3ccccc3)ccc2O[C@@H]1CN(C)Cc1ccc(C(F)(F)F)cc1`: “active”; `C[C@H]1CN([C@@H](C)CO)C(=O)c2cccc(NS(=O)(=O)c3ccc(Cl)cc3)c2O[C@@H]1CN(C)Cc1ccc(C(F)(F)F)cc1`: “inactive”; `O=C(C[C@H]1C[C@H]2c3cc(NC(=O)C4CCOCC4)ccc3O[C@H]2[C@H](CO)O1)NCc1ccc2c(c1)OCO2`: “inactive”.
As for `COCC#Cc1ccc2c(c1)O[C@H](CN(C)S(=O)(=O)c1ccc(F)cc1)[C@@H](C)CN([C@H](C)CO)S2(=O)=O`, the cytotoxicity call is “inactive”.
With `CO[C@@H](C(=O)N(C)C[C@H]1OCc2ccccc2-c2c(n(C)c3ccccc23)C(=O)N([C@@H](C)CO)C[C@H]1C)c1ccccc1`, the cytotoxicity call was “inactive”.
As for `Cc1cc(-c2cccs2)cc(C)n1`, the entry is “inactive”; as for `COc1ccccc1C#Cc1ccc2c(c1)O[C@@H](CN(C)Cc1ccncc1)[C@@H](C)CN([C@@H](C)CO)S2(=O)=O`, “inactive”; as for `COc1ccc(NC(=O)Nc2ccc3c(c2)CC(=O)N([C@H](C)CO)C[C@@H](C)[C@@H](CN(C)Cc2ccc(Oc4ccccc4)cc2)O3)cc1`, “inactive”.
As for `C[C@@H]1CN([C@@H](C)CO)C(=O)c2cc(NS(=O)(=O)c3cn(C)cn3)ccc2O[C@@H](C)CCCCO[C@@H]1CN(C)S(=O)(=O)c1ccccc1`, the entry is “inactive”; as for `Cc1noc(C)c1S(=O)(=O)Nc1ccc2c(c1)C(=O)N([C@H](C)CO)C[C@@H](C)[C@H](CN(C)S(=O)(=O)c1cn(C)cn1)OCCCC[C@@H](C)O2`, “inactive”; as for `C[C@H](CO)N1C[C@H](C)[C@H](CN(C)C(=O)NC2CCCCC2)Oc2ccc(NC(=O)C3CC3)cc2CC1=O`, “inactive”.
As for `COc1ccccc1C#Cc1cnc2c(c1)C(=O)N([C@@H](C)CO)C[C@@H](C)[C@H](CN(C)S(=O)(=O)c1cn(C)cn1)O2`, the entry is “inactive”.
